# Source: PubChem
# A selection: hits, their analogues and other compounds. The true share with any hit is near 28%.
# CYP2C9 inh: blockers of cytochrome P450 2C9 activity – biochemical, luminescence, ADME assay, primary screen; hit rate 20% among 96,000; inhibition, % at 5 µM; AID 777, 2007; CYP2C9 Supersomes, luciferin-H conversion; P11712;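 active = blocking of liver enzyme CYP2C9 beyond about 50% at 5 µM, limit read from the data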
# Target sequence (P11712 whole entry, looked up): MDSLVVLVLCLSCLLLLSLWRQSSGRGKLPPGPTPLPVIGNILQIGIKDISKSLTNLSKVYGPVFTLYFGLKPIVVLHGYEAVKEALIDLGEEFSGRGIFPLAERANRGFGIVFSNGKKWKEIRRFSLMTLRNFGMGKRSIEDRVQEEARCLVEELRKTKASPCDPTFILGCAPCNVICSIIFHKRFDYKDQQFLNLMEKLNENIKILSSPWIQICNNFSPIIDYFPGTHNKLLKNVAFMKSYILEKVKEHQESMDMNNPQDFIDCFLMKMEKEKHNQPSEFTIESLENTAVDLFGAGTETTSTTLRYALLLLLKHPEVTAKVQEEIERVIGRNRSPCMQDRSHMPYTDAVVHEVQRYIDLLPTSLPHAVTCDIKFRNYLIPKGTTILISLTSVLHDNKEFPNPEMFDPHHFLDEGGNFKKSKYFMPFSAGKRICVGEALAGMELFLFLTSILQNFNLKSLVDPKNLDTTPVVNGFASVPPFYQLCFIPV
# CYP2C9 activ: human CYP2C9 activators, primary screen, biochemical, luminescence. Cytochrome P450 2C9 (Homo sapiens), P11712. recombinant CYP2C9, luciferin-H conversion; active compounds read high; factor 1 = untreated enzyme, 0 = blocked. activation factor at 5 µM. hit rate 1.4% among 96,000. AID 1024, 2008;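 active = activation factor of 2 or more for CYP2C9 at a 5 µM dose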;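 note: 0 = sulfaphenazole-blocked wells and 1 = vehicle-only wells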
# CYP2C19 activ: human CYP2C19 activators, primary screen, biochemical, luminescence; activation factor at 5 µM; recombinant CYP2C19, luciferin-H EGE luminescence; active compounds read high; 0 = fully inhibited enzyme, 1 = untreated enzyme; 96,000 tested, under 10 active;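 active = activation factor of at least 2 at 5 µM in the primary screen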;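 note: 0 = wells with 2.5 mM tranylcypromine and 1 = vehicle-only wells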
# D1 allo mod: D1 CRE-luciferase signal change, two-sided – cell-based, HEK293 D1, dopamine EC30, D1 allosteric modulator project, primary screen. D(1A) dopamine receptor (Homo sapiens), P21728. dopamine EC30 potentiation; actives deviate in either direction. B-score at 10 µM. hit rate 5.9% among 58,000;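 active = luminescence count or its row- and column-corrected plate score outside the 99.7% band of the plate's sample wells, on either side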
# CYP2C19 inhib: blockers of cytochrome P450 2C19 activity – biochemical, luminescence, ADME assay, primary screen; hit rate 21% among 96,000; AID 778, 2007; CYP2C19 Supersomes, luciferin-H EGE luminescence, 30 min; P33261; inhibition, % at 5 µM;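 active = CYP2C19 inhibition above a set limit at 5 µM in the primary screen, cut at about 50% in these data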;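 note: plate controls were negative control wells for no effect and 2.5 mM tranylcypromine positive control for full effect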
# hDAT+cocaine: changed hDAT dopamine uptake under cocaine IC80, either direction, primary screen, cocaine antagonist project, cell-based, LLC-PK1 hDAT, [14C]-dopamine uptake, MLSMR. LLC-PK1 hDAT cells, [14C]-dopamine uptake with cocaine IC80; actives deviate in either direction. AID 449768, 2010. hit rate 1.3% among 110,000. Sodium-dependent dopamine transporter (Homo sapiens), Q01959. B-score at 10 µM;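 active = Z score or B-score, a plate-position-corrected score, falls beyond the plate's 99.7% confidence bounds, in either direction; inactive = both scores lie inside the 99.7% bounds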;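 note: scored against the spread of the other compound wells on the same plate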
# D1 mod confirm: D1 receptor positive allosteric modulators, retest, confirmation, cell-based, HEK293 D1, CRE-luciferase, duplicate; luminescence at 10 µM; shares compounds with D1 allo mod; AID 642, 2007; hit rate 88% among 2,200; dopamine EC30 potentiation; active compounds read high;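 active = luminescence in either of two replicates above the same-plate mean plus 3 SD of the low-dose dopamine control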
# D1 no dopamine: D1 receptor agonism without dopamine, confirmation, mechanism study for D1 allosteric modulator project, cell-based, HEK293 D1, CRE-luciferase, secondary assay 1. shares compounds with D1 allo mod. luminescence, no dopamine; active compounds read high. luminescence at 10 µM. hit rate 0.8% among 1,900. AID 646, 2007; in the data active = luminescence above about 3900
# Isoprot counter: alters isoproterenol CRE-luciferase response in HEK293 cells. hit rate 63% among 2,200. AID 647. HEK293 D1 CRE-luciferase, isoproterenol EC30 counter-screen. calls only at 10 µM. shares compounds with D1 allo mod;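 active = luminescence in either replicate above plate mean of wells with a partly effective reference agonist dose plus 3 SD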;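 note: isoproterenol raises cAMP through native beta-adrenoceptor Gs so signal bypasses D1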
# Numbers without * were called inactive; i = inactive; . = not tested or not shown; + = active, no number.
SMILES,CYP2C9 inh,CYP2C9 activ,CYP2C19 activ,D1 allo mod,CYP2C19 inhib,hDAT+cocaine,D1 mod confirm,D1 no dopamine,Isoprot counter
Cc1ccc(CCN2CC(C(=O)NCCCN3CCN(C)CC3)CC2=O)cc1 (stereo unspecified),7.0,0.9,1,0.052,1.1,0.576,.,.,.
COc1cccc(C(=O)N2CCN(Cc3cc(Br)ccc3OC)CC2)c1,.,.,.,.,.,0.342,.,.,.
CCCN1Cc2cccc(C(=O)NCc3cccs3)c2C1=O,52.0*,0.5,0.3,18.2*,73.3*,0.463,24472*,1580,+
CNc1nc(Nc2ccc(C(C)=O)cc2)nc(OC(C(F)(F)F)C(F)(F)F)n1,22.4,0.8,1,20.7*,0.7,-5.93*,17924*,1544,+
O=c1c2cc(Cl)ccc2[nH]c(=S)n1Cc1ccco1,-3.6,1,1,2.83*,3.8,-0.252,9744*,1436,i
CCOC(=O)c1cccc(C(=O)OCC)n1,-2.8,1,1.1,2.7,-14.6,0.0534,.,.,.
N#Cc1c2n(c3c(=O)n(Cc4ccccc4Cl)cnc13)CCCCC2,67.6*,0.3,0.4,8.61*,59.0*,0.132,11076*,1496,+
O=C(OCc1ccc(F)cc1)c1ccc2c(c1)-c1ccccc1C2=O,14.8,0.9,1,.,1.5,-0.0568,.,.,.
Cc1ccc(C2CC(c3ccc(F)cc3)Nc3nc(N)nn32)cc1 (stereo unspecified),-15.7,1.2,0.7,0.92,27.7,-1.45,.,.,.
COc1ccccc1-c1nnc2sc(-c3cc4ccccc4o3)nn12,34.5,0.7,0.7,3.88*,33.2,.,10596*,1704,+
COc1ccc(OC)c2sc(NC(=O)C3CC3)nc12,57.1*,0.4,0.7,3.94*,30.7,-0.017,10100*,.,i
CC(C)(C)c1cccc(OCCCSc2ncccn2)c1,1.3,1,1,.,-3.1,0.949,.,.,.
O=C1CC(c2ccc(F)cc2)Sc2ccccc2N1 (stereo unspecified),.,.,.,27.5*,.,1.88,22156*,1556,+
Cc1cccc(OCC(=O)Nc2ccc(S(=O)(=O)N3CCN(C)CC3)cc2)c1,.,.,.,.,.,0.0545,.,.,.
CCCC1(c2ccccc2)NC(=O)N(CC(=O)c2[nH]c(C)c(C(=O)OCC)c2C)C1=O (stereo unspecified),97.5*,0,0.1,7*,94.5*,1.87,8616*,1668,+
COc1ccc(CCN(C)C(=O)CSc2nccn2C)cc1OC,2.9,1,0.8,4.47*,21.5,-0.625,9340*,.,i
O=[N+]([O-])c1ccc(C(=Nc2cccc3ccccc23)N2CCOCC2)cc1,38.9,0.6,0.6,.,37.5,-1.58,.,.,.
O=C(O)C[C@H]1c2ccc(C(F)(F)F)cc2S(=O)(=O)N1C1CCCCC1,.,.,.,.,.,-1.51,.,.,.
c1ccc2c(c1)oc1c(Nc3ccc4c(c3)OCO4)ncnc12,44.8,0.6,0.5,3.08*,53.7*,-0.822,6592*,.,+
COc1ccc(-c2ccc(=O)n(CC(=O)Nc3cccc(O)c3)n2)cc1OC,.,.,.,28.7*,.,0.339,4824,1660,i
O=C(Cn1cc2c(n1)CCCCC2)NCCCN1CCOCC1,1.7,1,1.1,2.6*,-5.0,-0.434,5840,1452,i
c1ccc(OCCOc2ccccc2-c2nnco2)cc1,75.3*,0.2,0.1,4.37*,90.6*,0.486,6588,1756,i
O=c1cc(-c2ccccc2)c2ccccc2[nH]1,35.3,0.6,0.8,10*,22.5,-1.03,12072*,1476,+
Cc1ccc(-c2csc3nnc(SCc4csc(C)n4)n23)cc1,90.1*,0.1,0.2,9.31*,75.3*,-0.0353,22688*,1908,+
Fc1ccc(-n2c(-c3ccco3)nc3nc4ccccc4nc32)cc1,4.5,1,1,15.5*,1.7,0.229,25288*,1548,+
SMILES,CYP2C9 inh,CYP2C9 activ,CYP2C19 activ,D1 allo mod,CYP2C19 inhib,hDAT+cocaine,D1 mod confirm,D1 no dopamine,Isoprot counter
COc1ccc(Nc2nc(N)nc(C(F)(F)F)n2)c(OC)c1,28.6,0.7,0.6,4.24*,44.4,-0.172,11048*,1732,+
O=C(CCCn1c(=O)c2ccccc2n(Cc2ccccc2)c1=O)NCc1ccco1,32.7,0.7,0.1,2.99*,90.1*,0.387,8576*,1680,+
COc1ccc(-c2c(C)oc3c(CN4CCN(C)CC4)c(O)ccc3c2=O)cc1,2.7,1,1.2,-0.154,-19.1,0.123,.,.,.
O=C(Nc1ccccc1)N1CCC(c2nc(-c3ccc(S(=O)(=O)N4CCOCC4)cc3)no2)CC1,46.2,0.5,0.9,-0.661,10.4,-0.148,.,.,.
COc1ccc(NC(=O)C(C)NS(=O)(=O)c2ccc(NC(C)=O)cc2)cc1Cl (stereo unspecified),.,.,.,-0.471,.,-0.0745,.,.,.
CC1CN(c2nc3c(c(=O)n(Cc4ccc(Cl)cc4)c(=O)n3C)n2C)CC(C)O1 (stereo unspecified),14.1,0.9,0.9,2.55,13.0,0.927,.,.,.
Cn1c(=O)c2c(nc(NCc3ccc4c(c3)OCO4)n2Cc2ccccc2F)n(C)c1=O,36.4,0.6,0.6,4.69*,39.6,0.0118,6940*,1532,+
O=Cc1ccc(OC(=O)C2CC(=O)N(c3ccc(F)cc3)C2)cc1 (stereo unspecified),-1.4,1,1,.,-4.7,-0.0471,.,.,.
COc1ccc2c(c1)C(=O)N(c1ccccc1OC)C(=O)C2(C)C,62.9*,0.4,0.2,6.89*,83.9*,-0.59,11528*,1476,i
O=S(=O)(NCCc1csc(-c2ccc(C(F)(F)F)cc2)n1)c1ccc2c(c1)OCCO2,-21.1,1.2,0.6,.,37.5,0.0881,.,.,.
Fc1cccc(-n2c(-c3ccco3)nc3nc4ccccc4nc32)c1,0.4,1,1,9.2*,-0.4,-0.77,16260*,1552,+
COc1ccc2c(c1)C(=O)[C@@H](OC(=O)NCc1ccc3c(c1)OCO3)[C@H](c1ccc(OC)c(Br)c1)O2,.,.,.,.,.,1.14,.,.,.
CCOc1ccccc1NC(=O)CSc1ncnc2c1oc1ccccc12,85.2*,0.1,1,3.6*,4.4,1.28,6488*,1512,+
Nc1nc(SCCN2C(=O)c3ccccc3C2=O)n[nH]1,6.1,0.9,1.1,.,-12.0,-0.606,.,.,.
